Assay results as given in PubChem BioAssay AID1851 (National Center for Advancing Translational Sciences (NCATS), 2009).
Hit rate of the full screen: of about 16,000 compounds, about 5,100 (32%) were called active. Not shown: some 25% with an inconclusive outcome. Calls follow the shape of the dose curve; as a rule, active = well fitted curve in the direction sought with a large enough effect; inconclusive = small, poorly fitted or top-dose-only effect, or effect the other way; inactive = no such curve, though single readings can be large or run the other way. Some of the results follow.

target: Cytochrome P450 3A4 (Homo sapiens) (UniProt P08684); test: Cytochrome panel assay with activity outcomes; conditions: recombinant CYP, pro-luciferin dealkylation, luminescence, p450-cyp3a4; series mostly up to 57.1 µM; activity, negative = inhibition: at the top concentration
Sequence (P08684 whole entry, looked up): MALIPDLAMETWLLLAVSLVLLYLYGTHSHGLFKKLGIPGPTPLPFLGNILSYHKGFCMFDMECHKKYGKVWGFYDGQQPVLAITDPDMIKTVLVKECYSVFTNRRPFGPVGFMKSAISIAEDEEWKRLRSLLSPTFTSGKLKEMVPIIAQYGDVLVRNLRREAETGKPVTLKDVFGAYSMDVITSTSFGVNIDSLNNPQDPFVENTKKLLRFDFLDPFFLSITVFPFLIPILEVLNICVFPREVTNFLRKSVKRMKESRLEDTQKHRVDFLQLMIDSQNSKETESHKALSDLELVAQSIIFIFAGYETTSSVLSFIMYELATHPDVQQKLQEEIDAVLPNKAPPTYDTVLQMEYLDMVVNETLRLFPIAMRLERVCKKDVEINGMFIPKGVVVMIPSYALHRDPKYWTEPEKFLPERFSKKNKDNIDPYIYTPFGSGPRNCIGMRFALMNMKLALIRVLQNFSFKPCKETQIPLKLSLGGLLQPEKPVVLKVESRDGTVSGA
% is scaled to controls: 0 for no effect and ±100 for the full control effect.

activity, negative = inhibition, inactive:
Cn1c(=O)c2[nH]c(-c3ccccc3)nc2n(C)c1=O -14.6%
Cc1ccc(S(=O)(=O)N/N=C/c2ccc(OC3CSC3)cc2)cc1 -21.9% [at 2.29 µM]
NC(=O)c1cccc(N)c1 -23.9%
COCC(=O)N1CCC2(CCCN(Cc3ccccc3OC)C2)CC1 -17.4%
O=C(c1cnccn1)N1CCC2(CC1)CN(Cc1cc(C(F)(F)F)cc(C(F)(F)F)c1)C2 -23.4%
O=C1O[C@@H]([C@H](O)[C@H](O)[C@H](O)CO)[C@@H](O)[C@@H]1O -1% [at 11.4 µM]
C[C@@H](O)[C@H]1C(=O)N2C(C(=O)O)=C(S[C@@H]3CN[C@H](C(=O)N(C)C)C3)[C@H](C)[C@H]12 -19.2% [at 25.6 µM]
Cn1nc(C(F)(F)F)c(/C=N/OCc2c(Cl)cccc2Cl)c1Cl -24.6%
NC(=O)CNC(=O)[C@@H]1CC2(CC(c3ccc(Cl)cc3)=NO2)CN1C(=O)c1ccccc1 (stereo partly drawn) 16.2% [at 2.29 µM]
CC(=O)OC[C@H]1O[C@@H](O/N=C\[C@@H](C)[C@H](OCc2ccccc2)C(C)C)[C@H](OC(C)=O)[C@@H](OC(C)=O)[C@H]1OC(C)=O -74.7% [at 11.4 µM]
Cc1ccc(C(=O)N/N=C/c2ccc([N+](=O)[O-])s2)cc1 -26.6%
CCOC(=O)Nc1nc(-c2ccccc2)c(C)s1 -11.6% [at 11.4 µM]
Clc1ccc2oc(-c3cccnc3)nc2c1 -3.98%
CC(NC(=O)OCc1ccccc1)C(=O)NCC1CCCO1 (stereo not drawn) -4.26%
CN=C1S/C(=C\c2ccc(Sc3ccc(Cl)cc3)o2)C(=O)N1C -13.3%
O=c1oc2cc(Oc3ccc(C(F)(F)F)cc3[N+](=O)[O-])ccc2c2c1CCCC2 -23.2%
CC1(C)OC(C(N)=O)C(C(N)=O)O1 (stereo not drawn) 2.95%
COc1ccc(-n2nnnc2-c2cn(C)nc2C(F)(F)F)cc1 27.5%
Cc1cc(C(C)(C)C)c(O)c(C)c1CC1=NCCN1 -21.5% [at 25.6 µM]
COC(=O)C/C=C\[C@@H](C)[C@@H](/C=N\O[C@@H](C)c1cc(-c2c(C)cc(C)cc2C)no1)OC -76.7% [at 11.4 µM]
O=C(c1cccc(F)c1)N1CCC2(CC1)CN(c1ccncc1)C2 22.2%
Nc1ncnc2c1nc(Sc1ccc(Cl)cc1)n2[C@@H]1O[C@H]2COP(=O)(O)O[C@@H]2[C@H]1O 3.41%
Cc1cc(=O)[nH]c2ccccc12 -3.24%
CCOC(=O)c1[nH]c(C(=O)O)c(CCC(=O)OC)c1C 6.89%
COc1cc2c3c(c1OC)C1(C=CC(=O)C=C1)CC3N(C(=O)c1ccccc1)CC2 (stereo not drawn) 1.64%
COc1cc(OC)cc(C(=O)NC(=S)Nc2ccc(Cl)c(C(=O)O)c2)c1 -26.3%
CC(=O)OC[C@@H]1O[C@@H](O/N=C2/C[C@@H](O)[C@@H](O)[C@@H]3[C@@H]4C(=O)N(C(C)(C)C)C(=O)[C@H]4CC[C@@H]23)[C@H](OC(C)=O)[C@H](OC(C)=O)[C@@H]1OC(C)=O -3.46% [at 11.4 µM]
O=c1ccc(-c2ccccc2)n[nH]1 -16.6% [at 11.4 µM]
Cc1nc2cnc(N3CCN(C)CC3)nc2n(-c2ccccc2)c1=O -12.7%
CC1CCC(=NNC(=O)Cc2ccccc2)CC1 (stereo not drawn) -1.06% [at 2.29 µM]
N=C(N)[C@H](N=Nc1ccccc1)C(N)=O -11.5% [at 11.4 µM]
O=c1oc(-c2ccco2)nc2c1cnn2-c1ccccc1 -8.28%
Nc1nc(N)c2nn(-c3ccc(C(=O)O)cc3)nc2n1 -6.41% [at 11.4 µM]
O=C(O)C12CC3(C(=O)O)CC(C(=O)O)(CC(C(=O)O)(C1)C3=O)C2=O -8.55% [at 11.4 µM]
C=C(C)C1Cc2nc(N)nc(C)c2C1 (stereo not drawn) -9.93%
CCc1ccc(OCCCC(=O)Nc2ccc(N3CCCCC3)cc2)cc1 -10.4%
Cn1sc(NC(=O)c2ccccc2Cl)nc1=O -14.4%
CCOC(=O)c1c(NC(=O)Cn2nc([N+](=O)[O-])c(Br)c2C)sc2c1CCC(C)C2 (stereo not drawn) -21.8% [at 2.29 µM]
COC(=O)CCCC(=O)O -18.6% [at 11.4 µM]
Cc1ccc2ncc([N+](=O)[O-])n2c1 12.5%
CCCc1c(OCCCOc2ccc(OCC(=O)O)cc2)ccc(C(C)=O)c1O -20.2%
COc1ccc(-n2cnnc2)cc1 -29.4%
O=C(NCc1ccco1)c1cc(C(=O)C2CCCCC2)c[nH]1 -11.4%
COc1ccc2[nH]c(=O)c(NC(N)=S)nc2c1 -16.7%
CSc1nc2ccccc2cc1/C=C(\C#N)c1ccc(Cl)cc1Cl 25.6% [at 11.4 µM]
N=C(C[C@@H](O)COc1ccccc1-c1ccccc1)N1CCCCC1 -25.3%
O=C(COc1ccc(Br)cc1)Nc1ccc([N+](=O)[O-])cn1 -23.2%
CC(C)(CN)CN -13.3% [at 11.4 µM]
COc1cccc(CN2CCN(Cc3cc(OC)c(OC)cc3[N+](=O)[O-])CC2)c1 -15.7% [at 2.29 µM]
COc1ncc2ncc(=O)n(CCC#N)c2n1 -14.1%
CCOC(=O)COc1c(C=O)cc(Br)cc1OC -7.04%
Cc1ccc(/C=N/NC(=O)Cn2nccc2C)o1 -10.5%
CCCCN=c1sc(C(=O)OC)cc(=O)n1CCCC -0.264%

AC50, active:
c1ccc(CCSc2nccn2-c2ccccc2)cc1 14.1 µM
CCCCSc1nc(C)cc(NC(=S)Nc2ccc(OC)cc2)n1 7.08 µM
N#Cc1cccc(-c2cc(-n3ccnc3)ncn2)c1 0.398 µM
CN(CCc1ccccn1)Cc1ccc(Cl)cc1Cl 7.94 µM
CCn1c(SCC(=O)N2CCN(S(=O)(=O)c3ccccc3)CC2)nnc1-c1cccs1 1.12 µM
O=C(CSc1ccc(Cl)cc1)Nc1cccc(-c2nc3ncccc3o2)c1 12.6 µM
O=c1cc(-c2ccccc2)oc2cc(O)c(O)c(O)c12 31.6 µM
C/C(CCN1CCCCc2nc(C)c(C)cc21)=N\OC[C@@H](O)COCc1ccco1 3.98 µM
O=C(CSc1nnc(COc2ccccc2)n1-c1ccccc1)c1ccccc1 14.1 µM
CCO[C@H](c1cc(OC)cc([N+](=O)[O-])c1OC)[C@H](C)/C=C\CC(=O)OC 3.98 µM
Cc1nn(S(=O)(=O)c2cccs2)c(C)c1Sc1ccc([N+](=O)[O-])cc1 2.82 µM
CCOc1ccc2[nH]c(=O)c(CN(CCc3ccccc3)C(=O)N3CCOCC3)cc2c1 7.94 µM
CCCCCC(=O)N1CC2(CC(c3cccc(NC(=O)c4ccccc4)c3)=NO2)C[C@@H]1C(N)=O (stereo partly drawn) 15.8 µM
O=C(NN=C1c2ccccc2-c2ccccc21)c1ccccn1 14.1 µM
COCCNc1ncnc2ccc(-c3cccnc3)cc12 10 µM
O=C1Nc2ccc(F)cc2C12Nc1ccccc1-c1nnc(SCc3ccccc3F)nc1O2 (stereo not drawn) 15.8 µM
O=Nc1c(-c2c(O)[nH]c3ccccc23)[nH]c2ccccc12 7.94 µM
O=C(Nc1ccc(-n2nncc2-c2ccco2)cc1)c1ccc(F)cc1 0.708 µM
CC1(C)CC(=O)C2=C(C1)Oc1nc3ccccc3cc1C2C(C#N)C#N (stereo not drawn) 14.1 µM
O=[N+]([O-])c1ccc(-c2cnc(SCc3ccccc3Cl)[nH]2)cc1 14.1 µM
COc1cccc(/C=N/NC(=O)c2cccc([N+](=O)[O-])c2)c1OS(=O)(=O)c1ccc(C)cc1 1.12 µM
COCCn1c(=O)c(-c2cc(F)cc(F)c2)nc2cnc(Oc3cccc(Cl)c3)nc21 10 µM
COc1ccc2[nH]cc(CCNc3nc(-c4ccc(N(C)C)cc4)nc4ccccc34)c2c1 2.51 µM
COc1ccc2[nH]cc(CCNc3nc(-c4ccc(C(=O)N(C)C)cc4)nc4ccccc34)c2c1 2.51 µM
CN(C)c1ncc2nc(-c3cccs3)c(=O)n(C[C@H]3CCCO3)c2n1 25.1 µM
O=C(CN(Cc1ccccc1Cl)C(=O)c1ccc(CN2CCOCC2)o1)NCC1CCCO1 (stereo not drawn) 12.6 µM
CN(C)c1ccc(-c2nc(Nc3ccncc3)c3ccccc3n2)cc1 7.94 µM
COc1ccccc1Cn1nnc2c(=O)[nH]c(C3CCN(C(=O)c4ccc(C)cc4)CC3)nc21 1.58 µM
CCc1nnc(NC(=O)CSc2nc3cc4c(cc3cc2C)OCCO4)s1 14.1 µM
CCOC(=O)c1ccc(-c2ccc(/C=C(\C#N)C(=O)NCC3CCCO3)o2)cc1 (stereo not drawn) 20 µM
CCOC(=O)N1CCC(NC(=O)CS(=O)(=O)Cc2nc(-c3cccc(OC)c3)oc2C)CC1 7.08 µM
O=C(NCc1ccccc1)c1ccc(S(=O)(=O)N2CCCc3ccccc32)cc1 10 µM
O=S(=O)(c1ccccc1S(=O)(=O)N1CCCCC1)N1CCCCC1 8.91 µM
C[C@@H](C(=O)Nc1ccc2ccccc2c1)[C@H]1C[C@]1(C)[C@H](NS(=O)(=O)c1ccc2ccccc2c1)c1ccccc1 7.94 µM
CCCCOc1ccc(CNn2c(C)nc3ccccc3c2=O)cc1 1.58 µM
COc1ccccc1-c1ccc2ncnc(Nc3ccccc3)c2c1 12.6 µM
CN(C)S(=O)(=O)Oc1ccsc1C(=O)Nc1ccc(Cl)cc1 15.8 µM
COc1ccc(C(=O)N2CCC[C@@]3(CCN(C(=O)Nc4ccccc4)C3)C2)cc1 15.8 µM
Cc1cccc(-n2cnc(C(=O)NC3CCCCCC3)c2)n1 14.1 µM
C=CCn1c(C)cc(C(=O)CN2C(=O)c3ccccc3C2=O)c1C 2.82 µM
C=CCSc1nn2c(=O)c3ccccc3nc2s1 20 µM
Cc1noc(C)c1-c1nccc(Nc2ccc(F)cc2)n1 12.6 µM
COc1ccc(N(CC(=O)N/N=C/c2cccs2)S(=O)(=O)c2ccc(OC)c(OC)c2)cc1 1.12 µM
CC(C)(C)n1nnnc1C(c1cccnc1)N(Cc1ccccc1)Cc1ccco1 (stereo not drawn) 0.794 µM
O=S(=O)(c1ccccc1)c1cnc(-c2cccnc2)nc1-c1ccc(Cl)cc1Cl 2.82 µM
Clc1cccc(CSc2nnc(-c3sccc3-n3cccc3)o2)c1 8.91 µM
CCOc1ccc(-c2cc(CCCC(=O)Nc3cc(OC)ccc3OC)no2)cc1 3.55 µM

AC50, inactive:
O=C1CC[C@H](N2C(=O)c3ccccc3C2=O)C(=O)N1
CCNC(=S)NNC(=O)c1cccc(Br)c1
CCOC(=O)Cc1cc(=O)n2[nH]c(C)c(-c3ccccc3)c2n1
